Experimental data: PubChem BioAssay AID652176 (Sanford-Burnham Center for Chemical Genomics, 2013)
In all, about 2,400 compounds went through this assay and about 25 (1%) were called active. A selection follows. A number with no mark means an inactive call.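 How the source made its calls: active means replicate-average signal at least 3 plate SD below neutral wells, shown as high inhibition, flagging enzyme-inhibiting false positives; inactive means the rest.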

What follows are compounds tested on Beta-galactosidase (Escherichia coli), counter-screen for EBI2 antagonists (assay: E. coli beta-galactosidase enzyme inhibition, confirmation, counter-screen for EBI2 antagonist project, biochemical, luminescence, single concentration (AID 652176;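 further: 0% = DMSO wells with enzyme and 100% = wells lacking enzyme; higher means stronger loss of beta-gal luminescence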)). Conditions: purified beta-galactosidase, luminescent Galacton Star, 15 min; at 5 µM; stronger effect = higher value.
Compound `COc1ccc(C(c2nnnn2C2CCCC2)N2CCN(C/C=C/c3ccccc3)CC2)cc1` (centres undefined) has an inhibition of -12.2%. In the case of `COc1ccc(-c2nc(N)ncc2-c2ccc(Cl)cc2)c(O)c1`, the inhibition is reported as 5.17%. In the case of `O=C(c1cc2ccccc2s1)N1CCN(c2ccccn2)CC1`, the inhibition is reported as -19.7%. Work on `COc1ccc(OC)c(C(=O)c2coc3ccc(O)c(CN4CCOCC4)c23)c1` yielded an inhibition of 3.81%. `O=C(C(c1ccccc1)c1ccccc1)N1CCN(CC(O)COc2ccccc2)CC1` (centres undefined) was tested, and the inhibition was -10%. `Cc1ccc(OCCNC(=O)CCNS(=O)(=O)c2ccc(Br)cc2)cc1` was tested, and the inhibition was -13%. With `Fc1ccc(N2CCN(Cc3cnc(Oc4ccc(Br)cc4)s3)CC2)cc1` the inhibition was 3.88%. For `Cc1cc(OCCOc2cccc3cccnc23)c(C)cc1Cl`, the inhibition was 4.27%. Work on `COc1ccc(Nc2cc(Sc3ccc(OC)cc3)ncn2)cc1` yielded an inhibition of 8.03%. Compound `CCC(C)(C)NC(=O)c1cc([N+](=O)[O-])ccc1N1CCCCC1` has an inhibition of -7.53%. Work on `N#CC(=C1CCCC1)c1nc(-c2ccc(Cl)cc2)cs1` yielded an inhibition of -15.6%. In the case of `O=C(CCNS(=O)(=O)c1ccccc1)NCCSc1ccc(Br)cc1`, the inhibition is reported as -8.38%. `O=C(NCCNc1ccc([N+](=O)[O-])cc1)c1cccc2c(Br)cccc12` gave an inhibition of 3.17%. `CC(C)N(Cc1ccccc1)C(=S)Nc1ccc(OC(F)F)cc1` was tested, and the inhibition was 7.71%. Compound `CCCCC(=O)N(C)c1c(CC)nc2c(OCc3ccc(Cl)cc3Cl)cccn12` has an inhibition of -8.17%. `O=C(c1ccc(-n2cnnn2)cc1)N1CCN(C(c2ccccc2)c2ccccc2)CC1` was tested, and the inhibition was 5.89%. `O=C(Nc1ccc(S(=O)(=O)N2CCCCC2)cc1)C1CC(=O)N(c2ccc(F)cc2)C1` (centres undefined) gave an inhibition of 10.2%. `O=C(CC(c1ccccc1)c1ccccc1)NCC(O)c1ccc([N+](=O)[O-])cc1` (centres undefined) gave an inhibition of -11%. `COc1ccc(C(C(=O)NC2CCCCC2)N(C(=O)c2snc(C(N)=O)c2N)c2ccccc2OC)cc1` (centres undefined) was tested, and the inhibition was 1.73%. With `Cc1nc2ccc(C(=O)N3CCN(c4ccccc4)CC3)cc2s1` the inhibition was -10.1%. Work on `CCOc1ccc(CN(Cc2ccco2)S(=O)(=O)c2ccc(-n3cnnn3)c(OC)c2)cc1` yielded an inhibition of 4.57%. For `Cc1cccc(NC(=O)CN2CCN(C(=O)C3CCN(C(=O)/C=C/c4ccccc4)CC3)CC2)c1C`, the inhibition was -13.5%. `Cc1ccc(S(=O)(=O)N2CCN(CC(=O)N/N=C/c3ccc(Br)s3)CC2)cc1` was tested, and the inhibition was 3.3%. With `CC(=O)c1nn(-c2ccc(C)cc2)cc1C(=O)c1cccc(Br)c1` the inhibition was -0.17%.
